According to PubChem BioAssay AID1850 (Southern Research Specialized Biocontainment Screening …, 2009):
In all, about 310,000 compounds went through this assay and about 1,000 (0.32%) were called active. No rule for the calls is given here. Not all results are given here. Results with a measured potency or affinity are listed apart.

Test: Inhibition of PhoP regulon, Salmonella typhi GFP reporter cells, confirmation, 4 h (AID 1850);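 also: 0% = induced wells with vehicle and 100% = uninduced wells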
Conditions: Salmonella Typhi PhoP-promoter GFP reporter, fluorescence, at 50 µM, hits give high values

Row | Structure (SMILES) | inhibition
1 | CCCC(=O)N1CCN(c2nc3ccccc3s2)CC1 | -3.88% (inactive)
2 | Cc1ccc2c(Cl)cc(Cl)c(OCC(=O)N(C(C)C)C(C)C)c2n1 | -1.43% (inactive)
3 | Cc1ccc2c(Cl)cc(Cl)c(OCC(=O)NC(C)(C)C)c2n1 | -16.9% (inactive)
4 | COc1cccc(C(=O)NC2CCCc3ccccc32)c1OC (stereo not drawn) | -9.26% (inactive)
5 | CS(=O)(=O)N(CCc1ccccc1)CC(=O)N1CCN(c2ccccc2)CC1 | -4.94% (inactive)
6 | COc1ccc(CCNC(=O)COC(=O)C23CC4CC(CC(C4)C2)C3)cc1 | -12.8% (inactive)
7 | CCc1ccccc1NC(=S)N1CCCCCC1 | -5.25% (inactive)
8 | O=C(Cn1cncn1)N/N=C/c1ccccc1Cl | -13.1% (inactive)
9 | O=C(Cn1cncn1)N/N=C/c1cccc2ccccc12 | -7.61% (inactive)
10 | Cc1cc([N+](=O)[O-])nn1CC(=O)N/N=C/c1ccccc1Br | 13.2% (inactive)
11 | Cc1cc([N+](=O)[O-])nn1CC(=O)N/N=C/c1ccc(O)cc1O | 18.8% (inactive)
12 | O=C(NCC1CCCO1)c1cccc(Oc2ccccc2)c1 (stereo not drawn) | -8.15% (inactive)
13 | O=C(O)c1ccccc1N/N=C/c1cc(Br)cc(Br)c1O | 5.52% (inactive)
14 | CN(C)c1ccc(C(=O)N/N=C/c2cc(Br)cc(Br)c2O)cc1 | -1.06% (inactive)
15 | Brc1cccc(C=Nc2cccc3ncccc23)c1 | -0.83% (inactive)
16 | Oc1c(Br)cc(Br)cc1C=Nc1cccnc1 | 7.09% (inactive)
17 | Cc1cccc(N=Cc2cc(Br)cc(Cl)c2O)c1 | 10.7% (inactive)
18 | O=C(O)c1cccc(N/N=C/c2cc(Br)cc(Br)c2O)c1 | -6.95% (inactive)
19 | Cc1onc(-c2ccccc2Cl)c1C(=O)Nc1ccccc1C(N)=O | 7.75% (inactive)
20 | O=C(Nc1nnc(-c2ccc(F)cc2)s1)c1ccco1 | 2.98% (inactive)
21 | O=C(O)/C(=C\c1cccs1)c1ccc(F)cc1 | -11.8% (inactive)
22 | CNC(=O)C1C2C=CC3(O2)C1C(=O)N(CCOC)C3C(=O)NCc1ccc(OC)cc1 (stereo not drawn) | 16.8% (inactive)
23 | CC1CCCCC1NC(=O)CN(C)S(=O)(=O)c1cccc2cccnc12 (stereo not drawn) | 10.4% (inactive)
24 | CC(=O)c1c(C(C)=O)c(C)n(-c2ccc(N)c(C)c2)c1C | -3.65% (inactive)
25 | Cc1ccc(C)c(/C=C/C(=O)c2ccccc(=O)c2O)c1 | -3.4% (inactive)
26 | Cc1ccc(/C=C/C(=O)c2ccccc(=O)c2O)c(C)c1 | -6.97% (inactive)
27 | CCC(C)NC(=O)CSc1nc2ccc(N3CCOCC3)cc2c(=O)n1CCc1ccccc1 (stereo not drawn) | -0.99% (inactive)
28 | Cc1cc(C(=O)N/N=C/c2c(C)n(C)c3ccccc23)n[nH]1 | -9.94% (inactive)
